Laboratory results: PubChem BioAssay (NCATS)
Results filed as inconclusive are left out. Active and inactive are the calls of the source. The call rests on the fitted dose curve; in most records, active means well fitted curve in the direction sought with a large enough effect; inconclusive means small, poorly fitted or top-dose-only effect, or another doubt; inactive means no such curve, though single readings can be large; an effect the other way counts as inactive or inconclusive.

Experiments:
[1] = system: Zika virus NS2B-NS3 protease (linked construct); experiment: Primary screen NINDS Rhodamine qHTS for Zika virus inhibitors (AID 1347160); settings: outcome: dose series up to 57.1 µM unless noted; further: nearly all actives have a fitted effect of over 55% in size
How it was run: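 Purified NS2B-NS3 protease with the NS2B hydrophilic domain joined by a flexible linker (25 nM) in 10 mM Tris-HCl pH 8.0, 0.01% Tween 20, preincubated 15 min at RT with compound; Rhodamine110 peptide substrate 1.5 µM; fluorescence change over 15 min; 4-parameter Hill fit.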

[2] = qHTS to identify inhibitors of the type 1 interferon - major histocompatibility complex class I in skeletal muscle: primary screen against the NCATS LOPAC collection (AID 1347405);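 further: lytic HiBiT luminescence reporting HLA-B protein level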; further: potency means the concentration at half of the fitted maximal effect
How it was run: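 CRISPR-engineered immortalized human myoblasts (C25cl48) with HiBiT fused to endogenous HLA-B*08:01, stimulated with 4 ng/ml IFN-beta. LOPAC compounds tested as a 7-point 1:4.3 titration (top 46 uM final), 24 h at 37 C; lytic HiBiT luminescence read.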

[3] = qHTS for inhibitors of adenylyl cyclases using a fission yeast platform: a pilot screen against the NCATS LOPAC library (AID 1347410)
How it was run: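 S. pombe CHP2027 (AC9-GNAS-PDE4D2) carrying PKA-repressed fbp1-GFP, incubated 18 h at 30C in EMM with LOPAC compounds at up to 57 uM. GFP gain-of-signal read by laser scanning cytometry; DMSO negative control.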

[4] = qHTS to identify inhibitors of the type 1 interferon - major histocompatibility complex class I in skeletal muscle: primary screen against the NCATS Mechanism Interrogation Plate v5.0 (MIPE) Libary (AID 1347411); further: potency means the concentration at half of the fitted maximal effect; nearly all actives have a fitted effect of over 65% in size
How it was run: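 Immortalized human myoblasts (C25cl48) with HiBit knocked into endogenous HLA-B*08:01 were stimulated with 4 ng/ml IFN-beta and given compounds in 11-point 1:3 titration from 46 uM. After 24 h at 37 C, lytic HiBiT luminescence was read.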

[5] = Validation qHTS assay for inhibitors of Activation Induced Cytidine Deaminase (AID): UDG Counterscreen signal (AID 1347427)
How it was run: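 Counterscreen read of UDG activity (2 U/mL, 4/3x) in the FRET deamination format with AID (1 uM, 4/3x), DJC20/DJC23 substrates (250 nM, 4x), 4 h at room temperature. NaOH stop, fluorescence at 560 ex/665 em.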

[6] = target: Single-stranded DNA cytosine deaminase (Homo sapiens) (UniProt Q9GZX7); experiment: Validation qHTS assay for inhibitors of Activation Induced Cytidine Deaminase (AID): AID signal (AID 1347429)
How it was run: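 FRET deamination assay: 1 uM AID (4/3x stock) with UDG, compound up to 114 uM, then 250 nM DJC20/DJC23 substrate (4x stock) for 4 hr at room temperature. NaOH added, 30 min; fluorescence read 540/590 nm.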

[7] = target: Calcium and integrin-binding protein 1 (Homo sapiens) (UniProt Q99828); experiment: Validation qHTS for Identification of Calcium Integrin Binding protein 1 (CIB1) Competitor (AID 1508618)
How it was run: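 Fluorescence polarization with 1 uM CIB1-GST and 100 nM FITC-alphaIIb peptide in HEPES pH 7.4, NaCl, 5 mM CaCl2, Tween20. Compounds at up to 114 uM final, preincubated with protein 15 min; read after 15 min more at RT.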

[8] = target: Calcium and integrin-binding protein 1 (Homo sapiens) (UniProt Q99828); experiment: Primary qHTS for Identification of Calcium Integrin Binding Protein 1 (CIB1) Competitor (AID 1508620); further: potency means the concentration at half of the fitted maximal effect
How it was run: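 Fluorescence polarization competition: GST-tagged CIB1 (1 uM final) preincubated with compound 15 min at room temperature, then FITC-labelled alphaIIb peptide (100 nM final) added. After 15 min at room temperature, polarization read at Ex 480/Em 540.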

[9] = target: Lysine-specific demethylase 5B (Homo sapiens) (UniProt Q9UGL1); experiment: Optimization screen for KDM5B Histone Demethylases FDH coupled qHTS against the LOPAC library (AID 1347166)
How it was run: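 KDM5BDeltaAP (200nM final) preincubated 10 min with compound, then 12.5uM H3K4Me3, 25uM a-ketoglutarate, ascorbate, Fe(II), NAD+ and FDH added; 50mM HEPES pH 7.5, 0.01% Tween-20. NADH fluorescence (340/450 nm) change over 30 min, room temperature.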

[10] = Primary qHTS for inhibitors of La Crosse Virus (LACV) - induced cell death in SH-SY5Y cells (AID 1508616);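 further: top concentration of the series differs between compounds; higher means more rescue of cells from virus-induced death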
How it was run: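 SH-SY5Y cells (6000/well) plated 24 h, then given compounds by pin transfer and LACV at 0.01 MOI for 6 days at 37C. Viability measured by ATPLite luminescence, normalized to infected DMSO and uninfected DMSO.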

[11] = qHTS to identify inhibitors of the type 1 interferon - major histocompatibility complex class I in skeletal muscle: primary screen against the NCATS Pharmaceutical Collection (AID 1347407);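 further: luminescence of HiBiT knocked into endogenous HLA-B as interferon-induced MHC class I level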
How it was run: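 Immortalized human myoblasts (C25cl48) with HiBiT knocked into endogenous HLA-B*08:01 were stimulated with 4.0 ng/ml IFN-beta and treated with compounds ([…] top 46 uM) for 24 hrs at 37 C. HiBiT lytic luminescence read.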

[12] = target: Protein phosphatase 1D (Homo sapiens) (UniProt O15297); experiment: RapidFire Mass Spectrometry qHTS Assay for Modulators of WT P53-Induced Phosphatase 1 (WIP1) (AID 1347424);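 further: amount of dephosphorylated VEPPL-S-QETFS peptide product formed by WIP1; series mostly up to about 63 µM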
How it was run: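 10 nM WIP1 preincubated with compounds 1 hr at room temperature in pH 7.5 Tris buffer with 30 mM MgCl2, 1 mM TCEP; 2 uM VEPPL-pS-QETFS phosphopeptide for 5 min, formic acid quench; dephosphorylated product quantified by RapidFire MS against labelled standard.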

[13] = target: Protein phosphatase 1D (Homo sapiens) (UniProt O15297); experiment: Rhodamine-PBP qHTS Assay for Modulators of WT P53-Induced Phosphatase 1 (WIP1) (AID 1347425)
How it was run: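 WIP1 (5 nM final) was preincubated with compound for 1 hour at room temperature. It then dephosphorylated 10 uM VEPPL-pS-QETFS peptide in Tris-HCl pH 7.5 with 30 mM MgCl2. Released Pi was detected by 10 uM Rh-PBP fluorescence (ex 525/em 598 nm) read at 1-min intervals for 11 min, as delta f1 - f0.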

[14] = target: Calcium and integrin-binding protein 1 (Homo sapiens) (UniProt Q99828); experiment: Confirmatory qHTS for Identification of Calcium Integrin Binding Protein 1 (CIB1) Competitor (AID 1508617); further: nearly all actives have a fitted effect of over 65% in size
How it was run: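 FP competition: CIB1-GST (1 uM final) in 5 mM HEPES pH 7.4, 125 mM NaCl, 5 mM CaCl2, 0.01% Tween20 preincubated 15 min RT with compounds (up to 114 uM), then FITC-alphaIIb peptide (100 nM), 15 min RT; Ex 480/Em 540.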

Measured: Potency

Sequence of Lysine-specific demethylase 5B (Homo sapiens) (Q9UGL1 whole entry, looked up): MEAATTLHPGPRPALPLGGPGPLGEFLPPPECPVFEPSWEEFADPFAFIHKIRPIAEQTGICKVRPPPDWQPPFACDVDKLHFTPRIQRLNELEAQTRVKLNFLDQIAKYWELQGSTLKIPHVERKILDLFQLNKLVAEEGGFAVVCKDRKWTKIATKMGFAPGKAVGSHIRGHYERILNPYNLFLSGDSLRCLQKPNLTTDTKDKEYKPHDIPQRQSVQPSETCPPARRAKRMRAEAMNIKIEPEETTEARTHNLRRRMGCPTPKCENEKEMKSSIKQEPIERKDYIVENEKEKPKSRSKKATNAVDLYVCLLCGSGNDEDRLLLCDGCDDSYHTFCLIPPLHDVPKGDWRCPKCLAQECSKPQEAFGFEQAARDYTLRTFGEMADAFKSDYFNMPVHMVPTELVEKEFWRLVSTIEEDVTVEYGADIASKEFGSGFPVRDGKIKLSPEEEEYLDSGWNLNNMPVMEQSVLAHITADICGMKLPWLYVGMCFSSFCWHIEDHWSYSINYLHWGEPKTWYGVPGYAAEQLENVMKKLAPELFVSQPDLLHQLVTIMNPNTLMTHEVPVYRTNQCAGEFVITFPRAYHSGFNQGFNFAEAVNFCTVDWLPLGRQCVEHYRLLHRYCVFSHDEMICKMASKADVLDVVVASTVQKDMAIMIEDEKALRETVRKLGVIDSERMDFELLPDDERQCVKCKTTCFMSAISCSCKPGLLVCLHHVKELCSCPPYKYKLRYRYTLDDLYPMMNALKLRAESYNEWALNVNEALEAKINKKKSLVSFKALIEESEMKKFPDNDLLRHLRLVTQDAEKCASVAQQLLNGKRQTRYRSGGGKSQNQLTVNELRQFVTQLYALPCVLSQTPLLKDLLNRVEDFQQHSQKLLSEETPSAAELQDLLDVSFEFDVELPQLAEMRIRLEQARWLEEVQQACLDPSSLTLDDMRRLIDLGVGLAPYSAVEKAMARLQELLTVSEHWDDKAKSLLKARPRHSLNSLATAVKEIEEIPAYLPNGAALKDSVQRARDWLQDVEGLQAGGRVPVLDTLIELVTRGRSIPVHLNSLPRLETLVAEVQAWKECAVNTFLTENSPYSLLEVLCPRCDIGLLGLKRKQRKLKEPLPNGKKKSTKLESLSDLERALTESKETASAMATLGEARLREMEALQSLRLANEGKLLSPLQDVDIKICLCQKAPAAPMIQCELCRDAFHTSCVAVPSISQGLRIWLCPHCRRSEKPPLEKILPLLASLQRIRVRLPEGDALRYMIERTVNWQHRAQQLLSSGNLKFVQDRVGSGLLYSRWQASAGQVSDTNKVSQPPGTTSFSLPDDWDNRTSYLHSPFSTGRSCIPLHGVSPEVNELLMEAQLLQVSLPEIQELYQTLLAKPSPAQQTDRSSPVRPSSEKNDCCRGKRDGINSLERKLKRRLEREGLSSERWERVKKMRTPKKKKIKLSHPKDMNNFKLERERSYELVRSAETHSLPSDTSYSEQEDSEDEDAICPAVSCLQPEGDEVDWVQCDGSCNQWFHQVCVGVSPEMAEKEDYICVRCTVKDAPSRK
Sequence of Calcium and integrin-binding protein 1 (Homo sapiens) (Q99828 whole entry, looked up): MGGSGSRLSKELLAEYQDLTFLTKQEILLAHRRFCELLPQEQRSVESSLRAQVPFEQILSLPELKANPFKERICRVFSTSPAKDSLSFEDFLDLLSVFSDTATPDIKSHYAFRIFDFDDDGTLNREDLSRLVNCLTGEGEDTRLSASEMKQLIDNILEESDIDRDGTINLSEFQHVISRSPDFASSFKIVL
Sequence of Single-stranded DNA cytosine deaminase (Homo sapiens) (Q9GZX7 whole entry, looked up): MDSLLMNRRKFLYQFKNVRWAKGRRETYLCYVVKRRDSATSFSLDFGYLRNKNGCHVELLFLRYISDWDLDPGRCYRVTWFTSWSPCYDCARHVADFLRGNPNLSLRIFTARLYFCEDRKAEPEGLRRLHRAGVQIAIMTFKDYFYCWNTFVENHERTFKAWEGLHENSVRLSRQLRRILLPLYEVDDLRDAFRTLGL
Sequence of Protein phosphatase 1D (Homo sapiens) (O15297 whole entry, looked up): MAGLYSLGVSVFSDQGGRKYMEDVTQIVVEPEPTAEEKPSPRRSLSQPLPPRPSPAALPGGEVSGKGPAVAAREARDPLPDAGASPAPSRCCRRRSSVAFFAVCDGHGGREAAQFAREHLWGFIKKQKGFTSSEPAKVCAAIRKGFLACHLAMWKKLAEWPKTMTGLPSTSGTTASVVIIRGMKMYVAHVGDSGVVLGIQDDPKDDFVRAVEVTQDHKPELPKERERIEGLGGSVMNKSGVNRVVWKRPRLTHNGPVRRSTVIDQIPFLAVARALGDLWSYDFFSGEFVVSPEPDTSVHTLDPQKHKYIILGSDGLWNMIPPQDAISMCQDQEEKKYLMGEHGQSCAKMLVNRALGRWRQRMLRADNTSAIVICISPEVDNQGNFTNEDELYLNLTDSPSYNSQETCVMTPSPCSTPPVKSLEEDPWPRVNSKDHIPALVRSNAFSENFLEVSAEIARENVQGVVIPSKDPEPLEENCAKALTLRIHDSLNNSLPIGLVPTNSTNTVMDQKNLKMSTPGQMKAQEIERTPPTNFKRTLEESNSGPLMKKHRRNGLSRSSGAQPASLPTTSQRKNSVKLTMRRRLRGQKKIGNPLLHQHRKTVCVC

CC(C)N(CCC(=O)c1ccc2ccccc2c1)Cc1ccccc1
active: [2] 12.6 µM | [4] 5.87 µM | [8] 28.2 µM
inactive: [1] | [3] | [5] | [6] | [7]

O=C1NC(c2cccc([N+](=O)[O-])c2)=CCN1c1ccccc1O
inactive: [1] | [9] | [2] | [3] | [5] | [6] | [10] | [8]

C=CCOc1cc(Cl)ccc1C(=O)NCCN(CC)CC
inactive: [1] | [11] | [12] | [13] | [10] | [8]

O=C1CC[C@H](C(=O)N2CCCCC2)N1
inactive: [1] | [11] | [12] | [13] | [10] | [8]

Brc1ccc([C@H]2CN3CCSC3=N2)cc1
inactive: [1] | [2] | [3] | [5] | [6] | [10] | [7] | [8]

CCOC(=O)c1ccc(NC(=O)CN2CCCCC2)cc1
inactive: [1] | [11] | [12] | [13] | [10] | [8]

COc1ccccc1N1CCN(CCN2C(=O)CC3(CCCC3)CC2=O)CC1
not listed: [4] | [11] | [12] | [13] | [14]
inactive: all other assays above

Nc1ncnc2n[nH]c(Nc3ccc(F)cc3)c12
inactive: [1] | [9] | [3] | [5] | [6] | [10] | [7] | [8]

CC(C)(C)c1nnc(NS(=O)(=O)c2ccccc2)s1
inactive: [1] | [11] | [12] | [13] | [10] | [8]

CC[N+]1(CC)CCC(=C(c2ccccc2)c2ccccc2)C1C (stereo not drawn)
inactive: [1] | [11] | [12] | [13] | [10] | [8]

Nc1cccc2c(N)cccc12
inactive: [11]

CC(=O)O[C@@H]1C(=O)O[C@@H]2[C@H]1OC(=O)[C@@H]2OC(C)=O
inactive: [1] | [11] | [12] | [13] | [10] | [8]

CN1CCC(N(Cc2cccs2)c2ccccc2)CC1
inactive: [1] | [11] | [12] | [13] | [14]
